± gives the standard deviation.

What all share (assay): peptide microarray binding signal (635 nm), min-max normalized on array (fraction of array maximum); higher = stronger binding
Assay [1] has as its target T1, HaloTag-ATRX ADD domain (163-292).
T1 chain: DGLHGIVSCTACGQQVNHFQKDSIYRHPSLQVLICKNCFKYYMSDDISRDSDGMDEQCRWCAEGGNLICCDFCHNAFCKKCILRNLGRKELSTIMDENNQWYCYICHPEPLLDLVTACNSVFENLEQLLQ
The procedure, abridged:
(§1)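 Arrays carried histone 13-mer peptide–cellulose conjugates printed in triplicate on nitrocellulose alongside a Cy3 tracer. After overnight blocking at 4°C, they were incubated for 1 h at 4°C with biotin-labelled HaloTag reader fusions (10 nM to 1 μM) plus streptavidin-Alexa Fluor 647, or with rabbit histone antibodies (1:10,000 to 1:2,000) plus anti-rabbit Alexa 647. Scanning on an Axon GenePix 4000B used 635 nm for signal and 532 nm for misprints. The binding signal reported is each triplicate's mean spot intensity after per-library min-max scaling.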

The target in assay [2] is HaloTag-ING2 PHD (mouse Ing2 200-280). In a few lines:
as §1

Assay [3] addresses anti-H3K4me3 antibody ab8580. In a few lines: as §1
The target in assay [4] is anti-H3K9me3 antibody ab8898. The procedure, abridged:
as §1

Setting [5] is: peptide region: H3 30-42, peptide modifications: H3K36me3 H3K37me2, binder concentration: 1:2,000 dilution.
Setting [6] is: peptide region: H3 30-42, peptide modifications: H3K36me3 H3K37me2, binder concentration: 1:10,000 dilution.
Setting [7] is: peptide region: H3 50-62, peptide modifications: H3K56me2 H3T58ph, binder concentration: 1:2,000 dilution.
The mark [8] stands for this setting: peptide region: H3 50-62, peptide modifications: H3K56me2 H3T58ph, binder concentration: 1:10,000 dilution.
The mark [9] stands for this setting: peptide region: H3 30-42, peptide modifications: H3K37me2, binder concentration: 1:2,000 dilution.
Setting [10] is: peptide region: H3 30-42, peptide modifications: H3K37me2, binder concentration: 1:10,000 dilution.
[11] abbreviates: peptide region: H3 30-42, peptide modifications: H3T32ph H3K36me3, binder concentration: 1:2,000 dilution.
Where [12] appears, read: peptide region: H3 30-42, peptide modifications: H3T32ph H3K36me3, binder concentration: 1:10,000 dilution.
Setting [13] is: peptide region: H3 50-62, peptide modifications: H3K56ac, binder concentration: 1:2,000 dilution.
Setting [14] is: peptide region: H3 50-62, peptide modifications: H3K56ac, binder concentration: 1:10,000 dilution.

B1: H3 30-42 P A T G G V Kme3 Kme2 P H R Y R (peptide)
chain: PATGGVKKPHRYR
Take B1: the “peptide microarray binding signal” value in assay [1] (peptide region: H3 30-42, peptide modifications: H3K36me3 H3K37me2, binder concentration: 50 nM) is 0.002539 ± 1.1e-05; in assay [1] (peptide region: H3 30-42, peptide modifications: H3K36me3 H3K37me2, binder concentration: 500 nM), 0.00462 ± 0.00097; in assay [2] (peptide region: H3 30-42, peptide modifications: H3K36me3 H3K37me2, binder concentration: 10 nM), 0.00471 ± 0.0004; in assay [2] (peptide region: H3 30-42, peptide modifications: H3K36me3 H3K37me2, binder concentration: 100 nM), 0.00347 ± 0.00061; in assay [3] (setting [5]), 0.00132 ± 0.00026; in assay [3] (setting [6]) it was 0.00805 ± 0.0039. Moreover, the “peptide microarray binding signal” value was found to be 0.00571 ± 0.0035 in assay [4] (setting [5]) and 0.00363 ± 0.00092 in assay [4] (setting [6]).

B2: H3 50-62 E I R R Y Q Kme2 S Tph E L L I (peptide)
chain: EIRRYQKSTELLI
Consider B2, for which the “peptide microarray binding signal” value in assay [1] (peptide region: H3 50-62, peptide modifications: H3K56me2 H3T58ph, binder concentration: 50 nM) is 0.00116 ± 2.9e-05; in assay [1] (peptide region: H3 50-62, peptide modifications: H3K56me2 H3T58ph, binder concentration: 500 nM), 0.00181 ± 4.2e-05; in assay [2] (peptide region: H3 50-62, peptide modifications: H3K56me2 H3T58ph, binder concentration: 10 nM), 0.00286 ± 0.00011; in assay [2] (peptide region: H3 50-62, peptide modifications: H3K56me2 H3T58ph, binder concentration: 100 nM), 0.000992 ± 1.1e-05; in assay [3] (setting [7]), 0.000415 ± 1.5e-05; in assay [3] (setting [8]), 0.000456 ± 4.9e-06. Further, the figures for the “peptide microarray binding signal” value in assay [4] (setting [7]) and in assay [4] (setting [8]) were 0.00199 ± 0.00011 and 0.000923 ± 1.9e-05, respectively.

B3: H3 30-42 P A T G G V K Kme2 P H R Y R (peptide)
chain: PATGGVKKPHRYR
B3: the “peptide microarray binding signal” value in assay [1] (peptide region: H3 30-42, peptide modifications: H3K37me2, binder concentration: 50 nM) amounted to 0.0036 ± 0.00019; in assay [1] (peptide region: H3 30-42, peptide modifications: H3K37me2, binder concentration: 500 nM), 0.00771 ± 0.00019; in assay [2] (peptide region: H3 30-42, peptide modifications: H3K37me2, binder concentration: 10 nM), 0.0121 ± 0.00097; in assay [2] (peptide region: H3 30-42, peptide modifications: H3K37me2, binder concentration: 100 nM) it was 0.0202 ± 0.002; in assay [3] (setting [9]) it was 0.00302 ± 0.00039; in assay [3] (setting [10]), 0.00297 ± 0.00012. For the same molecule, the “peptide microarray binding signal” value in assay [4] (setting [9]) is 0.00163 ± 0.00014; in assay [4] (setting [10]), 0.001441 ± 1.4e-05.

B4: H3 30-42 P A Tph G G V Kme3 K P H R Y R (peptide)
chain: PATGGVKKPHRYR
For the molecule B4, the “peptide microarray binding signal” value in assay [1] (peptide region: H3 30-42, peptide modifications: H3T32ph H3K36me3, binder concentration: 50 nM) came out at 0.00426 ± 9.2e-05; in assay [1] (peptide region: H3 30-42, peptide modifications: H3T32ph H3K36me3, binder concentration: 500 nM), 0.00686 ± 0.00012; in assay [2] (peptide region: H3 30-42, peptide modifications: H3T32ph H3K36me3, binder concentration: 10 nM), 0.00925 ± 0.00068; in assay [2] (peptide region: H3 30-42, peptide modifications: H3T32ph H3K36me3, binder concentration: 100 nM), 0.0248 ± 0.0061; in assay [3] (setting [11]) it was 0.0335 ± 0.008; in assay [3] (setting [12]), 0.0116 ± 0.0022. For the same molecule, the entries for the “peptide microarray binding signal” value in assay [4] (setting [11]) and in assay [4] (setting [12]) were 0.0489 ± 0.013 and 0.0155 ± 0.0012, respectively.

B5: H3 50-62 E I R R Y Q Kac S T E L L I (peptide)
chain: EIRRYQKSTELLI
On to B5, for which the “peptide microarray binding signal” value in assay [1] (peptide region: H3 50-62, peptide modifications: H3K56ac, binder concentration: 50 nM) is 0.0121 ± 0.00021; in assay [1] (peptide region: H3 50-62, peptide modifications: H3K56ac, binder concentration: 500 nM), 0.0135 ± 0.0015; in assay [2] (peptide region: H3 50-62, peptide modifications: H3K56ac, binder concentration: 10 nM) it was 0.00913 ± 0.00065; in assay [2] (peptide region: H3 50-62, peptide modifications: H3K56ac, binder concentration: 100 nM) it was 0.0108 ± 0.00062; in assay [3] (setting [13]), 0.0016 ± 0.00024; in assay [3] (setting [14]), 0.00211 ± 0.00015. Also, the results for the “peptide microarray binding signal” value in assay [4] (setting [13]) and in assay [4] (setting [14]) were 0.00222 ± 0.00049 and 0.00173 ± 6.6e-05, respectively.

For the origin of these results see the supplement of paper PMC4022240.
